Assay results reported in PubChem BioAssay (NCI).
The panel holds about 83,000 compounds, 20% with a hit somewhere; the sample as a whole holds those more often.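 Method: cells in 96-well plates; compound added at one concentration; 48 h incubation; percent growth measured; values under 10 scored active.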 Values without a mark were called inactive. Activity calls are given as the source filed them.

Test system: HL-60(TB) leukemia
Assay: NCI-60 one-dose screen, 48 h (100 = growth as untreated, 0 = no growth, -100 = all killed)
Conditions: 10 µM unless noted

Row | SMILES | growth
1 | CN1C2CCC1/C(=C\c1ccc(Cl)cc1)C(=O)/C2=C/c1ccc(Cl)cc1 | 20.3%
2 | C=CCOc1ccc2c(c1)CC[C@@H]1[C@@H]2CC[C@]2(C)C(=O)/C(=N/O)C[C@@H]12 | -28.4% (active)
3 | COc1cc(C2C3=C(COC3=O)N(CCO)c3cc4c(cc32)OCCO4)cc(OC)c1OC (stereo not drawn) | -21.8% (active)
4 | O=C(Nc1cccc([N+](=O)[O-])c1)c1ccc2ccccc2c1O | 39.4%
5 | Cc1cn(-c2cc(NC(=O)c3cncc(C#Cc4c(N)ncc5ccc(F)cc45)c3)cc(C(F)(F)F)c2)cn1 | 9.54% (active)
6 | CCCc1cn(CC(=O)Nc2nc3ccccc3s2)nn1 | 101%
7 | C/C=C/CC(C)C(O)C1C(=O)NC(CC)C(=O)N(C)CC(=O)N(C)C(CC(C)C)C(=O)NC(C(C)C)C(=O)N(C)C(CC(C)C)C(=O)NC(C)C(=O)NC(C)C(=O)N(C)C(CC(C)C)C(=O)N(C)C(CC(C)C)C(=O)N(C)C(C(C)C)C(=O)N1C (stereo not drawn) | -9.23% (active)
8 | ClC1=C(Cl)C(Cl)=C(Cl)C1=Cc1ccc(Cl)cc1Cl | -12.7% (active)
9 | C/C(=N/NC(N)=S)C(=O)O | 85.3%
10 | C#CC(C)(O)[C@@H]1C[C@H](CC(=O)O)C1(C)C (stereo partly drawn) | 113%
11 | CN(C)CC1C(=O)O[C@H]2[C@H]1CC/C(COC(=O)c1cc3ccccc3[nH]1)=C\CC[C@@]1(C)O[C@@H]21 (stereo partly drawn) | -36% (active)
12 | O=C1C(=O)c2ccc(Br)cc2-c2cc(Br)ccc21 | -14.5% (active)
13 | COc1cccc(-c2nn(-c3ccccc3)cc2-c2ccnc(NCCCN)c2)c1 | 39.6%
14 | COc1cc2nc(N3CCCC3)nc(Nc3ccccc3)c2cc1OC | -53.9% (active)
15 | NC(=Nc1ccccc1)SCCCSC(N)=Nc1ccccc1 | 82.6%
16 | COc1ccc2c(CCCc3ccc(Cl)cc3Cl)c3[n+](cc2c1OC)CCc1cc2c(cc1-3)OCO2 | -41.4% (active)
17 | Cc1ccc2c(/C=C/C(=O)c3cc(CN4CCOCC4)c(O)c4nc(C)ccc34)cc(CN3CCOCC3)c(O)c2n1 | -25.2% (active)
18 | COc1cc(-c2csc(NC(=O)Nc3ccc(Cl)c(C(F)(F)F)c3)n2)cc(OC)c1OC | -6.26% (active)
19 | COc1ccc(/C=C2\N=C3Sc4cc(Cl)ccc4C(=O)N3C2=O)cc1 | 92.4%

Row | SMILES | growth
20 | Nc1ncnc2c1N=C(c1ccc(Br)cc1)CC(c1cccc(Nc3ccnc4cc(C(F)(F)F)ccc34)c1)N2 (stereo not drawn) | 38.1%
21 | O=C1OC2(c3ccccc31)c1ccccc1-c1ccccc12 | 69.6%
22 | O=C(Nc1cccnc1)c1ccc2ccc3ccc(C(=O)Nc4cccnc4)nc3c2n1 | 37.1%
23 | CC1(O)CCC2CC3OC3(C)CCC3OC3(C)C(O)CC1C2(C)C (stereo not drawn) | 137%
24 | O=C1CCC(C(=O)N/N=C/c2cc(F)ccc2F)N1 (stereo not drawn) | 99.2%
25 | O=C1Nc2ccc(Cl)cc2[C@@](C#CC2CC2)(C(F)(F)F)O1 | 96.5%
26 | CC1(C)[C@@H](O)CC[C@]2(C)[C@H]3CC[C@@H]4[C@H]5[C@H](C(=O)/C=C/c6ccc(C(F)(F)F)cc6)CC[C@]5(CO)CC[C@@]4(C)[C@]3(C)CC[C@@H]12 | 28.1%
27 | CN1CCN(c2cc3c(cc2F)c(=O)c(C(=O)O)cn3-c2ccc(F)cc2)CC1 | 99.3%
28 | N#CC1=C(N)Oc2c(ccc3ccccc23)C1c1cc2ccccc2n2nnnc12 (stereo not drawn) | -32.7% (active)
29 | COC(=O)c1nc(-c2ccccc2)oc1S(=O)(=O)NCC(c1ccc(Cl)cc1)N1CCCCC1 (stereo not drawn) | 17.5%
30 | COc1ccc(-c2nc(SCC(C)C)nc(Nc3ccc([N+](=O)[O-])cc3)c2C#N)cc1 | 90.5%
31 | OCc1cnc2ccccc2c1NC1CCCCCC1 | 88.5%
32 | CNC(=S)NNC(=O)C1CC1 | 73.3%
33 | COc1ccc(/C(=C\c2ccccc2)C(=O)O)cc1OC | 112%
34 | COc1ccccc1C1=C(Br)C(=O)c2nc(C)ccc2C1=O | 44.4%
35 | COc1cc(Cl)ccc1C | 107%
36 | S=C(SSC(=S)N1CCOCC1)N1CCOCC1 | 98%
37 | CC(C)N1CCN(c2ccncc2S(=O)(=O)N2CCN(C)CC2)CC1 | 95.7%
38 | C=C1C(=O)O[C@H]2[C@H]1CC/C(COC(=O)NCCc1c[nH]c3ccc(Cl)cc13)=C\CC[C@@]1(C)O[C@@H]21 | -26.2% (active)
